Laboratory results taken from PubChem BioAssay (NCATS).
Inconclusive results are not listed. Where a call stands in place of a potency, no number is given. The source made the active and inactive calls. Calls come from the whole dose curve; as a rule, active = well fitted curve in the direction sought with a large enough effect; inconclusive = small, poorly fitted or top-dose-only effect, or another doubt; inactive = no such curve, though single readings can be large; an effect the other way counts as inactive or inconclusive.

Legend:
[1] = molecular target: Lysine-specific demethylase 5B (Homo sapiens) (UniProt Q9UGL1); assay: Optimization screen for KDM5B Histone Demethylases FDH coupled qHTS against the LOPAC library (AID 1347166)
Lysine-specific demethylase 5B (Homo sapiens), sequence (Q9UGL1 whole entry, looked up): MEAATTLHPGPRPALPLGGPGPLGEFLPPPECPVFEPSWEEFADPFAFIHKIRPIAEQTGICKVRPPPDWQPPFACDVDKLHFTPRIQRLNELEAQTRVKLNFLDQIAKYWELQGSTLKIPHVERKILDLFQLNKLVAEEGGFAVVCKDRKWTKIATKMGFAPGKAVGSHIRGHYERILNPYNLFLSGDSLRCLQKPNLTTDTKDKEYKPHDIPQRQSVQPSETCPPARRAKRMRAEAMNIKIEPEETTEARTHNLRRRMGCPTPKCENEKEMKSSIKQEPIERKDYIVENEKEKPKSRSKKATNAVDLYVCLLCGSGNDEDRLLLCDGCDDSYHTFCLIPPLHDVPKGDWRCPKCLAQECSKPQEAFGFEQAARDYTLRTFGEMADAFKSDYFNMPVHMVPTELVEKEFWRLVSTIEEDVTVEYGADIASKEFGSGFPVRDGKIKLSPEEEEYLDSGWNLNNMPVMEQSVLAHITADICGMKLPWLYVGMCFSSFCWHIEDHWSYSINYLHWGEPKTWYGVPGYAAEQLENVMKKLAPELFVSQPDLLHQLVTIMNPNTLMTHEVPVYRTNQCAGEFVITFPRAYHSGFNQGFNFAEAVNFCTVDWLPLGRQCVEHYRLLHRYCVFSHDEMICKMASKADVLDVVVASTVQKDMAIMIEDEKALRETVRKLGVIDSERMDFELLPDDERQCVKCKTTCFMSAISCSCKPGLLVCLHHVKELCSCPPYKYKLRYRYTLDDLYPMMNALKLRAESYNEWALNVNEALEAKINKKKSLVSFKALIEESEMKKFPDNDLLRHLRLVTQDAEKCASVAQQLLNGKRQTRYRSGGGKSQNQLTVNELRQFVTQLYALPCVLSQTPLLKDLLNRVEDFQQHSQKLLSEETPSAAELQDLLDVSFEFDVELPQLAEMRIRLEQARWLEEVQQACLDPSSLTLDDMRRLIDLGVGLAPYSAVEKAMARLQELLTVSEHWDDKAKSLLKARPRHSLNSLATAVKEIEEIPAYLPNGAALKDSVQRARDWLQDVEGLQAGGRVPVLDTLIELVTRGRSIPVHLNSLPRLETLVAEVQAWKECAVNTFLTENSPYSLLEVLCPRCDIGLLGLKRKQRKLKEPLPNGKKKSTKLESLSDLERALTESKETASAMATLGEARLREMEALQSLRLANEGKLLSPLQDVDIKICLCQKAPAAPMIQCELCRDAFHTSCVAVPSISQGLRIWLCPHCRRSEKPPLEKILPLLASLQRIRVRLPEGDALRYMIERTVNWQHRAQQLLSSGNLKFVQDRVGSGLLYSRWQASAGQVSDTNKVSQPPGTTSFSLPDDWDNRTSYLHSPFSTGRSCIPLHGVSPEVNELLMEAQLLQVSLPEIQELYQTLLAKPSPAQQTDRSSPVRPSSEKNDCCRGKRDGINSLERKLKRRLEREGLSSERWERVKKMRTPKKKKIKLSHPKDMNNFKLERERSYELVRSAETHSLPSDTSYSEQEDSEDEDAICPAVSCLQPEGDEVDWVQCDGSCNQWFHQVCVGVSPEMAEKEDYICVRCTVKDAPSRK
Summary of the method: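 KDM5BDeltaAP (200nM final) in 50mM HEPES pH 7.5, 0.01% Tween-20 was preincubated with compound for 10 min at room temperature. A substrate mix of 12.5uM H3K4Me3, 25uM a-ketoglutarate, ascorbate, Fe2+, NAD+ and formaldehyde dehydrogenase was then added. NADH fluorescence (340/450 nm) was read initially and after 30 min.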

[2] = system: Zika virus NS2B-NS3 protease (linked construct); assay: Primary screen NINDS Rhodamine qHTS for Zika virus inhibitors (AID 1347160); details: outcome: dose series up to 57.1 µM; note: nearly all actives have a fitted effect of over 55% in size
Summary of the method: (§1)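 Enzyme (25 nM, linked NS2B-NS3) was preincubated 15 min with compound in 10 mM Tris-HCl pH 8.0, 0.01% Tween 20. Rhodamine110 substrate (1.5 microM) was then added and fluorescence read at start and after 15 min.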

[3] = OV-KATE Cancer Cell Toxicity qHTS against the NCATS CANVASS Library (AID 1347345)
Summary of the method: (§2)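 Bortezomib titration and single-dose wells served as plate controls. Test compounds, 11 points, acted on 1000 cells/well for 72 h at 37 degrees C; CellTiter-Glo luminescence quantified remaining viable cells.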

[4] = HPAF-II Cancer Cell Toxicity qHTS against the NCATS CANVASS Library (AID 1347346); note: nearly all actives have a fitted effect of over 55% in size
Summary of the method: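 1000 HPAF-II cells/well; 4 h pre-incubation; 11-pnt compound titration; 72 h, 37 degrees C/5% CO2; CellTiter-Glo, 15 min RT; luminescence read.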

[5] = UWB1.289 Cancer Cell Toxicity qHTS against the NCATS CANVASS Library (AID 1347347); note: nearly all actives have a fitted effect of over 60% in size
Summary of the method: as §2

[6] = OV-SAHO Cancer Cell Toxicity qHTS against the NCATS CANVASS Library (AID 1347348); note: nearly all actives have a fitted effect of over 55% in size
Summary of the method: as §2

[7] = Panc-1005 Cancer Cell Toxicity qHTS against the NCATS CANVASS Library (AID 1347349); note: nearly all actives have a fitted effect of over 60% in size
Summary of the method: as §2

[8] = SW1088 Cancer Cell Toxicity qHTS against the NCATS CANVASS Library (AID 1347350); note: nearly all actives have a fitted effect of over 75% in size
Summary of the method: as §2

[9] = U-118MG Cancer Cell Toxicity qHTS against the NCATS CANVASS Library (AID 1347351)
Summary of the method: as §2

[10] = COV-362 Cancer Cell Toxicity qHTS against the NCATS CANVASS Library (AID 1347352)
Summary of the method: (§3)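 1000 cells/well, 4 h pre-incubation 37 °C/5% CO2; 11-pnt titration; 72 h; CellTiter-Glo 15 min RT, luminescence.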

[11] = A2780 Cisplatin Sensitive Ovarian Cancer Cell Toxicity qHTS against the NCATS CANVASS Library (AID 1347353); details: A2780 ovarian cancer viability, ATPLite luminescence, 72 h; at 46.1 µM (top of the series); note: nearly all actives have a fitted effect of over 60% in size
Summary of the method: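 750 cells/well, 4 h settle; 11-pt cpd titration; 72 h, 37 °C, 5% CO2; ATPLite 10 min RT; luminescence read.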

[12] = UWB1.289-WTBRCA1 Cancer Cell Toxicity qHTS against the NCATS CANVASS Library (AID 1347354); details: UWB1.289-WTBRCA1 viability, CellTiter-Glo luminescence, 72 h; at 38.3 µM (top of the series)
Summary of the method: as §3

[13] = HEK-293 Cancer Cell Toxicity qHTS against the NCATS CANVASS Library (AID 1347355); note: nearly all actives have a fitted effect of over 65% in size
Summary of the method: as §3

[14] = HPAF-II 24hr Apoptosis Induction qHTS against the NCATS CANVASS Library (AID 1347356)
Summary of the method: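 500 HPAF-II cells/well; compounds in 11-pnt qHTS; 24 h, 37 C/5% CO2; Caspase-Glo 3/7 added, 15 min RT dark; luminescence read. Doxorubicin control.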

[15] = system: Zika virus NS2B-NS3 protease (unlinked complex); assay: Primary screen GU Rhodamine qHTS for Zika virus inhibitors: Unlinked NS2B-NS3 protease assay (AID 1347159); note: nearly all actives have a fitted effect of over 60% in size
Summary of the method: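 Enzyme 25 nM in Tris-HCl pH 8.0 + 0.01% Tween 20; compounds up to 114 microM, 15 min RT dark; + Rhod110 substrate 1.5 microM; read t0 and 15 min; delta fluorescence → % inhibition → 4-parameter Hill fit.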

[16] = Confirmatory screen GU Rhodamine qHTS for Zika virus inhibitors qHTS (AID 1347157); details: purified enzyme assay, Rhodamine110 substrate fluorescence, 15 min; note: potency is the fitted concentration of half-maximal effect; nearly all actives have a fitted effect of over 70% in size
Summary of the method: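 Percent inhibition derives from the 15-min fluorescence change (ex 480, em 540 nm), normalized to no-enzyme and no-inhibitor wells. Reactions contained 25 nM NS2B-NS3 complex and 1.5 microM substrate in 10 mM Tris-HCl pH 8.0.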

[17] = Confirmatory screen NINDS Rhodamine qHTS for Zika virus inhibitors (AID 1347161); note: nearly all actives have a fitted effect of over 60% in size; note: potency is the fitted concentration of half-maximal effect
Summary of the method: as §1

[18] = Tertiary RLuc qRT-PCR qHTS assay for Zika virus inhibitors (AID 1347169); note: top concentration of the series differs between compounds; nearly all actives have a fitted effect of over 55% in size
Summary of the method: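 Inhibition of ZIKV-RLuc replication in Vero cells, read as Renilla luminescence 1-1.5 hrs after live-cell substrate addition, following 48-72 hrs infection at MOI 1-2 in presence of compound.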

[19] = Vero cells viability qHTS for Zika virus inhibitors (AID 1347167)
Summary of the method: (§4)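 To flag cytotoxic protease inhibitors, viability is measured by ATP-dependent luminescence (CellTiter Glo) after cells attached overnight receive compound for 24 to 48 hours in DMEM with 4% FBS.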

[20] = HepG2 cells viability qHTS for Zika virus inhibitors (AID 1347168)
Summary of the method: as §4

With NC(=O)CN1CCCC1=O as the molecule, how does the outcome [1] read?
Its outcome is “inactive”.

With CN(C)CCc1c[nH]c2ccccc12 as the molecule, how does the outcome [2] read?
The outcome was “inactive”.

And the outcome [3]?
Its outcome is “inactive”.

What about the outcome [4] of the same molecule?
Its outcome is “inactive”.

And the outcome [5]?
Its outcome is “inactive”.

What about the outcome [6] of the same molecule?
The outcome was “inactive”.

And the outcome [7]?
The outcome was “inactive”.

And the outcome [8]?
Its outcome is “inactive”.

What about the outcome [9] of the same molecule?
The outcome was “inactive”.

And the outcome [10]?
The outcome was “inactive”.

What about the outcome [11] of the same molecule?
Its outcome is “inactive”.

What about the outcome [12] of the same molecule?
Its outcome is “inactive”.

And the outcome [13]?
Its outcome is “inactive”.

What about the outcome [14] of the same molecule?
The outcome was “inactive”.

With COc1ccc(C(=O)N2CCCC2=O)cc1 as the molecule, how does the outcome [1] read?
The outcome was “inactive”.

What does the source list for CCCC[N+]1(C)[C@@H]2CC(OC(=O)[C@H](CO)c3ccccc3)C[C@H]1[C@@H]1O[C@@H]12 (some centres not stated)?
outcome [15]: inactive; outcome [2]: inactive

For O=C(O)c1nn(Cc2ccc(Cl)cc2Cl)c2ccccc12, which outcome [1] is on record?
The outcome was “inactive”.

What does the source list for CCOC(=O)c1cncn1C(C)c1ccccc1 (configuration not stated)?
outcome [15]: inactive; outcome [2]: inactive

For Cc1nnc2n1-c1sc(CCc3ccc(CC(C)C)cc3)cc1C(c1ccccc1Cl)=NC2C (configuration not stated), which Potency [16] is on record?
The Potency was 44.1 µM (active).

What about the outcome [15] of the same molecule?
Its outcome is “inactive”.

And the Potency [17]?
Its Potency is 44.1 µM (active).

What about the outcome [18] of the same molecule?
The outcome was “inactive”.

What does the source list for O=C(O)CCCCCCNC1c2ccccc2CCc2ccccc21?
outcome [15]: inactive; outcome [2]: inactive

For O=C(N[C@@H]1N=C(c2ccccc2F)c2cccc3c2N(CC3)C1=O)c1cc2ccccc2[nH]1, which outcome [15] is on record?
Its outcome is “inactive”.

With CCOC(=O)NC(C)(C)Cc1ccc(Cl)cc1 as the molecule, how does the outcome [15] read?
The outcome was “inactive”.

What about the outcome [2] of the same molecule?
The outcome was “inactive”.

Which outcome [2] does the source give for CCCCC1C(=O)NC(=O)N(C2CCCCC2)C1=O (configuration not stated) here?
The outcome was “inactive”.

What does the source list for CCOC(=O)c1ncn2c1CN(C)C(=O)c1c(I)cccc1-2?
outcome [15]: inactive; outcome [2]: inactive

For Oc1ccc([C@H]2CNCc3c2ccc(O)c3O)cc1O, which Potency [17] is on record?
Its Potency is “inactive”.

What about the outcome [19] of the same molecule?
The outcome was “inactive”.

What about the outcome [20] of the same molecule?
The outcome was “inactive”.

With O=C(N[C@H]1N=C(c2ccccc2F)c2cccc3c2N(CC3)C1=O)c1cc2ccccc2[nH]1 as the molecule, how does the outcome [15] read?
Its outcome is “inactive”.

What about the outcome [2] of the same molecule?
Its outcome is “inactive”.

Which outcome [15] does the source give for CC[C@H]1C[C@H]2[C@@H]3CCC4=CC(=O)CC[C@@H]4[C@H]3CC[C@]2(C)[C@H]1O here?
Its outcome is “inactive”.

And the outcome [2]?
Its outcome is “inactive”.

For C[C@]12CC[C@H](O)CC1=CC[C@@H]1[C@@H]2CC[C@]2(C)C(=O)CC[C@@H]12, which outcome [15] is on record?
The outcome was “inactive”.

And the outcome [2]?
Its outcome is “inactive”.

What does the source list for COc1ccc2c(C(=O)c3ccc(Cl)cc3)c(C)n(CC(=O)O)c2c1?
outcome [15]: inactive; outcome [2]: inactive

With CCCOC(=O)Cc1ccc(OCC(=O)N(CC)CC)c(OC)c1 as the molecule, how does the outcome [15] read?
Its outcome is “inactive”.

For COC(=O)C1=CCCN(C)C1, which outcome [1] is on record?
The outcome was “inactive”.

Which outcome [19] does the source give for CC(C)=CCN1CC[C@@]2(C)c3cc(O)ccc3C[C@@H]1[C@@H]2C here?
Its outcome is “inactive”.

And the outcome [20]?
The outcome was “inactive”.
